Test systems include NCI-H23 lung; NCI-H226 lung; NCI-H322M lung; HOP-62 NSCLC; NCI-H460 lung; HOP-92 NSCLC; NCI-H522 lung; A549/ATCC NSCLC; 786-0 renal; COLO 205 colon.
Holding throughout (assay): NCI-60 one-dose screen, 48 h (100 = growth as untreated, 0 = no growth, -100 = all killed)
Holding throughout (conditions): 10 µM unless noted

This is part of a sample that, as a whole, favours compounds with a hit. Of some 83,000 tested, about 20% had one in any assay.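 The endpoint reported here, percent growth, reads 100 for growth as untreated, 0 for no net growth and -100 for all cells dead.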 A number with no mark means an inactive call. The source made the active and inactive calls. The calls were made as follows: active = growth percent below 10; inactive = the rest.

As to `CCn1c(Cc2ccccc2Nc2c(Cl)cccc2Cl)nnc1SCC(=O)NN1C(=O)/C(=C/c2cc(OC)c(O)c(OC)c2)SC1=S`, the growth in the experiment with NCI-H23 lung was 48.3%; in the experiment with NCI-H226 lung, 40.7%; in the experiment on NCI-H322M lung, 42.2%; with HOP-62 NSCLC it was 29.9%; with NCI-H460 lung it was 22.1%; with HOP-92 NSCLC it was 11.1%. Also, the growth is -1.58% (active) in the experiment on NCI-H522 lung, 60.9% with A549/ATCC NSCLC, 26.3% with 786-0 renal and 44.9% in the experiment on COLO 205 colon.

Take `N#Cc1c(-c2ccc(Cl)cc2)nc(N/N=C/c2cccc(Br)c2)nc1N1CCOCC1`: the growth with NCI-H23 lung is 98.3%; in the experiment with NCI-H226 lung, 92.3%; in the experiment on NCI-H322M lung, 90.6%; in the experiment on HOP-62 NSCLC it was 90.9%; in the experiment on NCI-H460 lung it was 87%; in the experiment with HOP-92 NSCLC, 71.2%. For the same compound, the growth in the experiment on NCI-H522 lung was 91.1%; in the experiment with A549/ATCC NSCLC, 80.4%; in the experiment on 786-0 renal, 61.8%; in the experiment with COLO 205 colon, 44%.

Regarding `C=CC(=O)Nc1cccc(Nc2nc(SC)nc(-c3cccc([N+](=O)[O-])c3)c2C#N)c1`, the growth in the experiment with NCI-H23 lung is 44.8%; in the experiment on NCI-H226 lung, 47.2%; in the experiment with NCI-H322M lung it was 74%; with HOP-62 NSCLC it was 53.4%; in the experiment with NCI-H460 lung it was 40.4%; with HOP-92 NSCLC, -19.6% (active). The growth in the experiment with NCI-H522 lung was 38.7%; in the experiment with A549/ATCC NSCLC, 7.62% (active); with 786-0 renal it was 63.8%; with COLO 205 colon it was 20.3%.

With `O=C1/C(=C(/c2ccccc2)N2CCOCC2)Cc2ccccc21`, the growth with NCI-H23 lung is 54.1%; in the experiment on NCI-H226 lung, 58.8%; with NCI-H322M lung it was 98.3%; with HOP-62 NSCLC it was 81.8%; in the experiment with NCI-H460 lung, 81%; in the experiment with HOP-92 NSCLC, 8.98% (active). Besides, the growth was -63.6% (active) in the experiment with NCI-H522 lung, 77.2% in the experiment on A549/ATCC NSCLC, 7.77% (active) with 786-0 renal and -48.4% (active) in the experiment on COLO 205 colon.

For the compound `COc1ccc(C2C(C#N)=C(N)Oc3n[nH]c(-c4cccs4)c32)cc1I` (stereo not given), the growth was 92.8% in the experiment with NCI-H23 lung; 98.3% in the experiment on NCI-H226 lung; 102% in the experiment with NCI-H322M lung; 81.7% in the experiment on HOP-62 NSCLC; 101% in the experiment with NCI-H460 lung; 88.2% with HOP-92 NSCLC. Moreover, the growth with NCI-H522 lung was 83.2%; in the experiment with A549/ATCC NSCLC it was 87.1%; in the experiment with 786-0 renal, 99.1%; with COLO 205 colon, 117%.

Regarding `CC1CCNC(C)C1` (stereo not given), the growth was 104% with NCI-H23 lung; 95.7% in the experiment with NCI-H226 lung; 109% in the experiment with NCI-H322M lung; 104% with HOP-62 NSCLC; 105% with NCI-H460 lung; 76.3% in the experiment on HOP-92 NSCLC. Further, the growth was 103% in the experiment with NCI-H522 lung, 112% in the experiment with A549/ATCC NSCLC, 106% in the experiment with 786-0 renal and 105% with COLO 205 colon.

Regarding `CC(C)(C)c1cc(/C=N\NC(=O)/C=C/C=C/c2ccc3c(c2)OCO3)c(O)c(C(C)(C)C)c1`, the growth is 90.5% in the experiment on NCI-H23 lung; 75.9% in the experiment on NCI-H226 lung; 63.5% in the experiment on NCI-H322M lung; 66.8% in the experiment on HOP-62 NSCLC; 39.6% in the experiment on NCI-H460 lung; 88.5% in the experiment with HOP-92 NSCLC. Besides, the growth in the experiment on NCI-H522 lung was 80.1%; with A549/ATCC NSCLC, 87.5%; in the experiment on 786-0 renal it was 85.4%; with COLO 205 colon it was 94%.

On to `Clc1ccc2nc3nc4ccc[nH]c4cc3c2c1`, for which the growth is 73.7% in the experiment on NCI-H23 lung; 83.8% in the experiment with NCI-H226 lung; 65.1% in the experiment on NCI-H322M lung; 89.7% with HOP-62 NSCLC; 54.4% in the experiment on NCI-H460 lung; 105% in the experiment with HOP-92 NSCLC. Besides, the growth in the experiment with NCI-H522 lung was 81.1%; in the experiment on A549/ATCC NSCLC it was 79.2%; in the experiment with 786-0 renal it was 105%; with COLO 205 colon, 98.9%.

`C=C(C)[C@@H]1CC[C@]2(C(=O)OC)CC[C@]3(C)[C@H](CC[C@@H]4[C@@]5(C)C/C(=C/c6cccc(I)c6)C(=O)C(C)(C)[C@@H]5CC[C@]43C)[C@@H]12`: the growth in the experiment with NCI-H23 lung is 91.4%; in the experiment on NCI-H226 lung it was 94.2%; with NCI-H322M lung, 97.3%; with HOP-62 NSCLC it was 88%; with NCI-H460 lung, 101%; in the experiment with HOP-92 NSCLC, 100%. The growth in the experiment with NCI-H522 lung is 89%; in the experiment with A549/ATCC NSCLC, 101%; with 786-0 renal, 95.3%; in the experiment with COLO 205 colon it was 125%.

In the case of `COc1cc(Nc2cc(C)nc(N3CCN(c4ccnc5cc(Cl)ccc45)CC3)n2)cc(OC)c1`, the growth is 9.55% (active) with NCI-H23 lung; 22.9% with NCI-H226 lung; 8.83% (active) with NCI-H322M lung; 10.1% in the experiment on HOP-62 NSCLC; 2.55% (active) in the experiment on NCI-H460 lung; 5.3% (active) with HOP-92 NSCLC. Besides, the growth in the experiment on NCI-H522 lung is 9% (active); with A549/ATCC NSCLC, 4.7% (active); in the experiment with 786-0 renal, -13.1% (active); in the experiment on COLO 205 colon, -24.4% (active).

With `CC1(C)CC[C@]2(C(=O)Nc3ccccn3)CC[C@]3(C)C(=CC[C@@H]4[C@@]5(C)C/C(=C/c6cccnc6)C(=O)C(C)(C)[C@@H]5CC[C@]43C)[C@H]2C1`, the growth in the experiment with NCI-H23 lung is 35.9%; with NCI-H226 lung, 47.8%; in the experiment on NCI-H322M lung, 79.1%; in the experiment with HOP-62 NSCLC, 54.7%; with NCI-H460 lung, 10.6%; with HOP-92 NSCLC, 57.7%. Further, the growth in the experiment with NCI-H522 lung is 30.5%; with A549/ATCC NSCLC, 27.3%; in the experiment with 786-0 renal it was 43.2%; in the experiment on COLO 205 colon, 4.76% (active).

In the case of `CC1C(/C=N/Nc2ccccc2)C(C#N)(C#N)C1(C#N)C#N` (stereo not given), the growth is 78.6% in the experiment on NCI-H23 lung; 88% in the experiment with NCI-H226 lung; 75.1% with NCI-H322M lung; 57.1% with HOP-62 NSCLC; 87.9% in the experiment on NCI-H460 lung; 90.5% in the experiment on HOP-92 NSCLC. Further, the growth with NCI-H522 lung is 53.9%; in the experiment with A549/ATCC NSCLC, 85.1%; in the experiment on 786-0 renal, 92.9%; in the experiment on COLO 205 colon it was 105%.

The record behind these values is PubChem BioAssay (NCI).
